SMILES strings stand for the structures.

The target of assay [1] is Protein kinase C gamma type (Homo sapiens) (UniProt P05129). Particulars: at 1 µM.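 Also: each value is an averaged percent inhibition of the enzyme.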
For assay [2], the target named is T1, Protein kinase C iota type (Homo sapiens) (UniProt P41743).
T1 sequence (whole entry): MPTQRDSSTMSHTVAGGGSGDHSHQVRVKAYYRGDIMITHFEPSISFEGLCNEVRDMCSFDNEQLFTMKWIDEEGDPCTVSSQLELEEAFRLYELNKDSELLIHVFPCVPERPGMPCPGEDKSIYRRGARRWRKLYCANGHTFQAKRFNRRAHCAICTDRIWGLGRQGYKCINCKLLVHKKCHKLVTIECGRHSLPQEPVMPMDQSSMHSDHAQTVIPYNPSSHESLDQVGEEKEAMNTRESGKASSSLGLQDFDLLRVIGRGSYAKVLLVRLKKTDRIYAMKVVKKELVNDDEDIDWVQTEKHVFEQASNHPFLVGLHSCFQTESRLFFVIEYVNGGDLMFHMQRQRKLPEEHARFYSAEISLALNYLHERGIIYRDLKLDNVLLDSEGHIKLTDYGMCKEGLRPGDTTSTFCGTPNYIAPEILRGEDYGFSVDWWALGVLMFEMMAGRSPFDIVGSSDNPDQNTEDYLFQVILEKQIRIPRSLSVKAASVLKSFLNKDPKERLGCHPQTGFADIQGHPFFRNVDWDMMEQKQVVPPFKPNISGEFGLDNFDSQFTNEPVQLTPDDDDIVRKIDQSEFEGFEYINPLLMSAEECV
The settings on record: at 0.1 µM.

Assay [3] addresses T1, Protein kinase C iota type (Homo sapiens). Particulars: at 1 µM.
Assay [4] has as its target Protein kinase C theta type (Homo sapiens) (UniProt Q04759). The settings on record: at 0.1 µM.
Assay [5] shares this target. The settings on record: at 1 µM.
For assay [6], the target named is Protein kinase C beta type (Homo sapiens) (UniProt P05771). Particulars: at 0.1 µM.
For assay [7] the target is unchanged. The settings on record: at 1 µM.
For assay [8], the target named is T2, Serine/threonine-protein kinase D1 (Homo sapiens) (UniProt Q15139).
T2 sequence (whole entry): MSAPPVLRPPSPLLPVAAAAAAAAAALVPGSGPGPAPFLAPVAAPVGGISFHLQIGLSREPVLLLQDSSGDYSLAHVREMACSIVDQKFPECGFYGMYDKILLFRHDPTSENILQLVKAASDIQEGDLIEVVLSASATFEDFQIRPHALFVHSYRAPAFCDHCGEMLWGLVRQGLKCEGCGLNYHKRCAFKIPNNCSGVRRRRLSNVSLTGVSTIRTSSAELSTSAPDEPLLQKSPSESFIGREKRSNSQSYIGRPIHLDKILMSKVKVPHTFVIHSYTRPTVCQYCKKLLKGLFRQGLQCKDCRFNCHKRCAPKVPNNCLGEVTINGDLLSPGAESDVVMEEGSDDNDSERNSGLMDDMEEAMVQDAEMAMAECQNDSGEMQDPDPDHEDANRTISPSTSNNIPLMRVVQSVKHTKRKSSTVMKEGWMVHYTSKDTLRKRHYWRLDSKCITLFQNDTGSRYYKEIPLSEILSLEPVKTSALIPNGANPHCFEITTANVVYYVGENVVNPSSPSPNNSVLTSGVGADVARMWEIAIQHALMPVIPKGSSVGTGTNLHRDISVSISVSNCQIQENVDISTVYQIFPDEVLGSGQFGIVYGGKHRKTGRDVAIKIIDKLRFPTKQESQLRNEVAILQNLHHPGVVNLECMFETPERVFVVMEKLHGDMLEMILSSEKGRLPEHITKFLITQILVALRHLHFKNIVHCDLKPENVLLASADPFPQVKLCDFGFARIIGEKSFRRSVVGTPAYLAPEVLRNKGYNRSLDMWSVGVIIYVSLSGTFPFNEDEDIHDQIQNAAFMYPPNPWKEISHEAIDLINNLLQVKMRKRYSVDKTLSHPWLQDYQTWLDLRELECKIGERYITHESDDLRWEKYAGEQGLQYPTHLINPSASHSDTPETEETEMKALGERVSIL
Particulars: at 0.1 µM.

For assay [9], the target named is T2, Serine/threonine-protein kinase D1 (Homo sapiens). Particulars: at 1 µM.
The target of assay [10] is T3, Serine/threonine-protein kinase D2 (Homo sapiens) (UniProt Q9BZL6).
T3 sequence (whole entry): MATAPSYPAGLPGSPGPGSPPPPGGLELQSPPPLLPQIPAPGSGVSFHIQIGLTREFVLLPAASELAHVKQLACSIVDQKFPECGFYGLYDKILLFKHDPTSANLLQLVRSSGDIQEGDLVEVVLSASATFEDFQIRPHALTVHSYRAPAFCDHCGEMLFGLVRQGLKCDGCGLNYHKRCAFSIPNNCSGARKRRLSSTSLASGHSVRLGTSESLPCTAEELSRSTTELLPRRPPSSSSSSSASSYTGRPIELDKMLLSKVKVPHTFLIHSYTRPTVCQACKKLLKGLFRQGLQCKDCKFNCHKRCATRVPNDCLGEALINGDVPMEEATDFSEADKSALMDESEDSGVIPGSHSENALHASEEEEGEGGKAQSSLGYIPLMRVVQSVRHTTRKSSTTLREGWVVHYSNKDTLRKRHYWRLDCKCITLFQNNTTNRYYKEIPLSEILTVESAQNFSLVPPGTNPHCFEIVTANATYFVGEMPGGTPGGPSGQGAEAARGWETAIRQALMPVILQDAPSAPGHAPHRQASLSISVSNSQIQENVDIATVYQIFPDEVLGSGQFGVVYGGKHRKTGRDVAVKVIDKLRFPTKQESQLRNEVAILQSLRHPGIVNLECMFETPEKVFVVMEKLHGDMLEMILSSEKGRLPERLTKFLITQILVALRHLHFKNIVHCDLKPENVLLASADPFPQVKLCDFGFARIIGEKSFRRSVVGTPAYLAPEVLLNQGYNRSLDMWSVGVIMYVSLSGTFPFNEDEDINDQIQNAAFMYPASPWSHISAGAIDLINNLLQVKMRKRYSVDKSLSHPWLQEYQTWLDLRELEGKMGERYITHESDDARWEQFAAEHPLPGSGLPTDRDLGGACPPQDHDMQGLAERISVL
Particulars: at 0.1 µM.

For assay [11], the target named is T3, Serine/threonine-protein kinase D2 (Homo sapiens). Particulars: at 1 µM.
In assay [12] the target is T4, Serine/threonine-protein kinase D3 (Homo sapiens) (UniProt O94806).
T4 sequence (whole entry): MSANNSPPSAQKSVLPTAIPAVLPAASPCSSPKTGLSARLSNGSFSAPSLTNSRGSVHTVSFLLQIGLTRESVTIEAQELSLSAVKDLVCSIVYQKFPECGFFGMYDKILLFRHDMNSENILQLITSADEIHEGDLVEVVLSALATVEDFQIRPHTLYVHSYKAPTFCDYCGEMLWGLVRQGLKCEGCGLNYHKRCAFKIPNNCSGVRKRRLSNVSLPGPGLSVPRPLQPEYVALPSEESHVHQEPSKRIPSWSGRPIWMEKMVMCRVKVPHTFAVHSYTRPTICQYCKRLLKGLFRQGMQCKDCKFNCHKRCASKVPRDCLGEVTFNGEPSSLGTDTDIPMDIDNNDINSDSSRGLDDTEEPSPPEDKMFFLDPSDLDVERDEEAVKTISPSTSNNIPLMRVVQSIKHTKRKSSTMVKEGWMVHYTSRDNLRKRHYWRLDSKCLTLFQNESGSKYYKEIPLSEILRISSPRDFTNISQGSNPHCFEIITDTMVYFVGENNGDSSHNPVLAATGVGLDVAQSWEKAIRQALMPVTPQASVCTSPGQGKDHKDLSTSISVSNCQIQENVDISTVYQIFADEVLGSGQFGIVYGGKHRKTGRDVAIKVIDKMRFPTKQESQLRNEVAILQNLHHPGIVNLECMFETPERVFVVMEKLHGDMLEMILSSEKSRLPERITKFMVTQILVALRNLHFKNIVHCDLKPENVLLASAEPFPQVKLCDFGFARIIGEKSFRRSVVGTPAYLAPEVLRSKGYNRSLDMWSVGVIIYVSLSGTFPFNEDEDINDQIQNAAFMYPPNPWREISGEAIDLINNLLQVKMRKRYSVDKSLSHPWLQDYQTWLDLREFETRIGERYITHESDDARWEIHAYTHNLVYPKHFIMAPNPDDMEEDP
Particulars: at 0.1 µM.

Assay [13] concerns the target T4, Serine/threonine-protein kinase D3 (Homo sapiens). The settings on record: at 1 µM.
Assay [14] deals with T5, cGMP-dependent protein kinase 1 (Homo sapiens) (UniProt Q13976).
T5 sequence (whole entry): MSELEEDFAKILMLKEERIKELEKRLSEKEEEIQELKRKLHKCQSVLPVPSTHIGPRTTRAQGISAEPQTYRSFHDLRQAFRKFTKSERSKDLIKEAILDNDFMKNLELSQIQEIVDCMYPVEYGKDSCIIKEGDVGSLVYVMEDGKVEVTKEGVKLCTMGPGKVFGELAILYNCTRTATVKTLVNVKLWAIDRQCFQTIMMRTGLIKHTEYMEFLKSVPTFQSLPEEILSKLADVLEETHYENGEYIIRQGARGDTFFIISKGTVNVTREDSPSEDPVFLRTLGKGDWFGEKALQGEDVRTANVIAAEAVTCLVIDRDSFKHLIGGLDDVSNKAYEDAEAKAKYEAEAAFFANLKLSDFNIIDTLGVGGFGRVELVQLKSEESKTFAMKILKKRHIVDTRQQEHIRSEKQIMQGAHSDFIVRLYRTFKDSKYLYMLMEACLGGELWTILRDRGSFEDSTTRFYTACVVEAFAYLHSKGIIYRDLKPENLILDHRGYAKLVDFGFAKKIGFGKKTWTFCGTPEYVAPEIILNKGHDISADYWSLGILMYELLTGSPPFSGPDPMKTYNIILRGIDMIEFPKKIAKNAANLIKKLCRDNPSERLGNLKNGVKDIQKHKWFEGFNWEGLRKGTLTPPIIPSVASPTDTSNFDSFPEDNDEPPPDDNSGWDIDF
Particulars: at 0.1 µM.

Assay [15] concerns the target T5, cGMP-dependent protein kinase 1 (Homo sapiens). Particulars: at 1 µM.
For assay [16], the target named is T6, cGMP-dependent protein kinase 2 (Homo sapiens) (UniProt Q13237).
T6 sequence (whole entry): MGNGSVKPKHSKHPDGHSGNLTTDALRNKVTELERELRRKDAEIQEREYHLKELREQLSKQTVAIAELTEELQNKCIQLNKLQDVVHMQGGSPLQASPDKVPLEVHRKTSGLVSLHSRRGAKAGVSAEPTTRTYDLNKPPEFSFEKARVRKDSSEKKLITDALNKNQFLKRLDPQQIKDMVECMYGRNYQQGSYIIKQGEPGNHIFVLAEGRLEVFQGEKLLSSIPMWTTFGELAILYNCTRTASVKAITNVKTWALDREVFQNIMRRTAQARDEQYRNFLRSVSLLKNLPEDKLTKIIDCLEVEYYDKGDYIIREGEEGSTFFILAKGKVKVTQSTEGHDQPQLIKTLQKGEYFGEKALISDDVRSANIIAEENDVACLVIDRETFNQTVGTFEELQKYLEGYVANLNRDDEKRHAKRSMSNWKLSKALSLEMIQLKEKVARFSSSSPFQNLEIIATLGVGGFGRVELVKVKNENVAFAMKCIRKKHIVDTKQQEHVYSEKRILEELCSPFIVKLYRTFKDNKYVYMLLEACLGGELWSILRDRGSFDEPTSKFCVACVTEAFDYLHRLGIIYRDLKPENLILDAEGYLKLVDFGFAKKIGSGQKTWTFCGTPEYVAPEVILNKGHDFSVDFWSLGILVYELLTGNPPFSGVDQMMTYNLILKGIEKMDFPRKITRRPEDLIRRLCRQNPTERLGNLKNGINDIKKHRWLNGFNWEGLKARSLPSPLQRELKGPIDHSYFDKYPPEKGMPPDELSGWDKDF
Particulars: at 0.1 µM.

Assay [17] addresses T6, cGMP-dependent protein kinase 2 (Homo sapiens). The settings on record: at 1 µM.
Assay [18] concerns the target T7, cAMP-dependent protein kinase catalytic subunit PRKX (Homo sapiens) (UniProt P51817).
T7 sequence (whole entry): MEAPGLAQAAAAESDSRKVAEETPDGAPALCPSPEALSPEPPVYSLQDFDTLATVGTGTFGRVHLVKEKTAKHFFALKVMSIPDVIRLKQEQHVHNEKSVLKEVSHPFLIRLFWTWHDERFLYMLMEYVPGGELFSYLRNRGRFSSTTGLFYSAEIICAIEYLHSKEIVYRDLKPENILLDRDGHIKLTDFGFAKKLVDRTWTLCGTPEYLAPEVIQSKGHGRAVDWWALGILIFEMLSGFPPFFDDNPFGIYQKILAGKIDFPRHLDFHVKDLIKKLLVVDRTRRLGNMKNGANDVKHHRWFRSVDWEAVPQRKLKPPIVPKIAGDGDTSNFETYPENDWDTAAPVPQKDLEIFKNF
The settings on record: at 0.1 µM.

Assay [19] addresses T7, cAMP-dependent protein kinase catalytic subunit PRKX (Homo sapiens). Particulars: at 1 µM.
The target in assay [20] is Rho-associated protein kinase 1 (Homo sapiens) (UniProt Q13464). Particulars: at 0.1 µM.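 Also: values are mean percent inhibition of ROCK1.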
Sequence of Rho-associated protein kinase 1 (Homo sapiens) (Q13464 2-1354 limits assumed): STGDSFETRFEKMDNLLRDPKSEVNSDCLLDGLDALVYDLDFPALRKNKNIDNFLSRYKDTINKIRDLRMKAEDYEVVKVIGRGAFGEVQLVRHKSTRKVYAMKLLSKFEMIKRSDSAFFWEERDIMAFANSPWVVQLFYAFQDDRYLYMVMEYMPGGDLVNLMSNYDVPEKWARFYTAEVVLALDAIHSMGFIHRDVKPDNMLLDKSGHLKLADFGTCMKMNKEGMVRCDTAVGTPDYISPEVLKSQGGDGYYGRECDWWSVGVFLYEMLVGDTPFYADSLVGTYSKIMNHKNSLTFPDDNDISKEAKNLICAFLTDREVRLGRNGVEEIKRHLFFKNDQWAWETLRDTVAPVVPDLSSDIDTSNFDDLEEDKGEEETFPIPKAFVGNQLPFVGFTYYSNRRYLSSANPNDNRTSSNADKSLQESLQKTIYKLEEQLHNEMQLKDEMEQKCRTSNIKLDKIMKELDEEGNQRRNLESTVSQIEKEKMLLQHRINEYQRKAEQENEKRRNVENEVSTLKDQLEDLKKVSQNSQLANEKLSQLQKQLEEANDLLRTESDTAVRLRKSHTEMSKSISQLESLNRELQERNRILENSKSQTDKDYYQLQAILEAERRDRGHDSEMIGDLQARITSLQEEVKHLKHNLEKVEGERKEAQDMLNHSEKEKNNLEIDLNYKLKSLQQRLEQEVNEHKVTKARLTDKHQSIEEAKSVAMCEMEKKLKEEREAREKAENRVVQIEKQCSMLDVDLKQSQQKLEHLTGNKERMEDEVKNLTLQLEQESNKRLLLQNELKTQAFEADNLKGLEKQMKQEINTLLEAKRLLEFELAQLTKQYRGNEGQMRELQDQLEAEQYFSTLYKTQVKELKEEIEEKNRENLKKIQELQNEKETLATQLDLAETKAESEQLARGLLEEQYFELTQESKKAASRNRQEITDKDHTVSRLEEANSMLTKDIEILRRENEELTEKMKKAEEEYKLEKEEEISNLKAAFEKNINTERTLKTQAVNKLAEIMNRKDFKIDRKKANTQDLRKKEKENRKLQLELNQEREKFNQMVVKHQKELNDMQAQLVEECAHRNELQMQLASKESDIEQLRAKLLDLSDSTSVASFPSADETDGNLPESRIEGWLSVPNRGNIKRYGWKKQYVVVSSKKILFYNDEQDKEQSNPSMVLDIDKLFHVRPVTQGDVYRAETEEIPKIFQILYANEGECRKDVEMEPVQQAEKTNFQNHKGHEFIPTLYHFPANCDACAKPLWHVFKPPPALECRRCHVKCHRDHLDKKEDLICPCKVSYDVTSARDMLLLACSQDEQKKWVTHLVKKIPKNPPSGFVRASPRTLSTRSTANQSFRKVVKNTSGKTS

Sequence of Protein kinase C beta type (Homo sapiens) (P05771 2-671 limits assumed): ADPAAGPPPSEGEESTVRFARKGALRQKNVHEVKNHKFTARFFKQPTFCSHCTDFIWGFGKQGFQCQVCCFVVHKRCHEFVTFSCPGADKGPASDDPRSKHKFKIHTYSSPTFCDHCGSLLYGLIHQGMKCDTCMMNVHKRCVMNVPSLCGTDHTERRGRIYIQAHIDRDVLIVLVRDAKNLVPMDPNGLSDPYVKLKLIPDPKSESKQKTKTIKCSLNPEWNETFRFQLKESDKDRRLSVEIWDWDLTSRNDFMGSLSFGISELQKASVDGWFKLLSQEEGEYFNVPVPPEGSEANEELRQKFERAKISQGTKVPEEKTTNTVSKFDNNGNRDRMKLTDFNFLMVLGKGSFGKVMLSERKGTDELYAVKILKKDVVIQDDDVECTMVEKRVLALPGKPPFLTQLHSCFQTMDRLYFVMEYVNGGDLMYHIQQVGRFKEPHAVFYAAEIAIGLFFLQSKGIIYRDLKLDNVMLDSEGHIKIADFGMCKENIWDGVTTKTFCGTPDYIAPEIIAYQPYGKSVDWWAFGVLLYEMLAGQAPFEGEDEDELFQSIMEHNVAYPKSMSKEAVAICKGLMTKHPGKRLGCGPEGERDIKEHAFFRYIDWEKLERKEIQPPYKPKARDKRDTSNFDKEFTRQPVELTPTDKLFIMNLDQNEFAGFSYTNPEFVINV
Sequence of Protein kinase C theta type (Homo sapiens) (Q04759 whole entry, looked up): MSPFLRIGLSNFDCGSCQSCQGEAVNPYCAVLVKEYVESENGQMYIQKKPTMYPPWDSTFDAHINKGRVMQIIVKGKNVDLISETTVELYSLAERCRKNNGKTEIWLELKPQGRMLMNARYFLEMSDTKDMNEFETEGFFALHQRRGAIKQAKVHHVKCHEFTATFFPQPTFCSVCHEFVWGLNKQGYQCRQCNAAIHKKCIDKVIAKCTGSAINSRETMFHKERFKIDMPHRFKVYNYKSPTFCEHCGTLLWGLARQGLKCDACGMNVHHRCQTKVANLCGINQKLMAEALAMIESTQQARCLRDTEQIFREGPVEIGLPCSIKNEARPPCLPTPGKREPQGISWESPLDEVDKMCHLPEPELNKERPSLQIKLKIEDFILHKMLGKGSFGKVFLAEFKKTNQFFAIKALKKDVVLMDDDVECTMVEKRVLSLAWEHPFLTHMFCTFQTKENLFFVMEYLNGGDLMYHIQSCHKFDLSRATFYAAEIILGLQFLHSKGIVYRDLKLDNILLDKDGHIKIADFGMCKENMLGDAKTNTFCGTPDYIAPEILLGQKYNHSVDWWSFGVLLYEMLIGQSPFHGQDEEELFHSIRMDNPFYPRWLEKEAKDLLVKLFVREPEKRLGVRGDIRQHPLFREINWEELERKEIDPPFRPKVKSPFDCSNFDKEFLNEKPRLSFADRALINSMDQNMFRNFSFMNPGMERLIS

The term inhibition denotes the change of the read-out against control, counted positive when it falls. On to `CS(=O)(=O)CCNCc1ccoc1-c1ccc2ncnc(Nc3ccc(OCc4ccccc4)cc3)c2c1`, for which the inhibition was 0.87% in assay [1]; 0.27% in assay [2]; -1.03% in assay [3]; -0.2% in assay [4]; 0.08% in assay [5]; -0.23% in assay [6]. For the same molecule, the inhibition is 0.72% in [7]; 1.6% in [8]; 2.33% in assay [9]; 1.46% in [10]; 1.7% in assay [11]; 0.9% in [12]. Further, the inhibition in [13] is 1.39%; in assay [14] it was -0.04%; in assay [15] it was 0.54%; in assay [16], -0.54%; in [17], -1.25%; in [18] it was 0.33%. For the same molecule, the inhibition was -0.34% in [19] and -1.21% in assay [20].

In the case of `CCCNc1cccc(-n2ncc3c(N/N=C/c4ccncc4)ncnc32)c1`, the inhibition in assay [1] was 5.49%; in assay [2], 3.86%; in assay [3], 12.5%; in [4], 1.36%; in [5], 2.98%; in [6] it was 3.39%. Further, the inhibition is 3.89% in [7]; 2.19% in assay [8]; 1.22% in [9]; -2.37% in [10]; 1.21% in [11]; 0.66% in assay [12]. In addition, the inhibition in [13] was determined as 0.02%; in assay [14] it was 0.73%; in assay [15], 2.57%; in assay [16], 2.7%; in assay [17], 4.72%; in assay [18], 2.18%. The inhibition in assay [19] is 4.42%; in assay [20] it was 2.35%.
